# Out of some 5,500 compounds screened, about 2,000 (36%) were called active. About 18% were inconclusive and are not listed. The list shows a part of the results. A number with no mark means an inactive call. Cut-off read from the data, not from the text of the source: active = normalized growth mostly below about 0.91 (no sharp cut-off); inconclusive = no clear call, values can overlap the other calls; inactive = mostly above about 0.92.
# Assay: chemical genetic growth profiling, strain panel (AID 1159580);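 note: tested at 20 µM; growth read once vehicle control cultures reached saturation at 30 °C; 1 = growth at the plate median or of vehicle wells; lower values mean less growth of the strain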
# Conditions: growth OD
compound,measurement,setting,value
C=C[C@@H](C1=CC(=O)C(OC)=C(OC)C1=O)c1ccccc1,normalized growth,"S. cerevisiae deletion strains, locus YKL009W, strain mrt4, hits give low values",0.957
same,normalized growth,"S. cerevisiae deletion strains, locus YKL068W, hits give low values",1
same,normalized growth,"S. cerevisiae deletion strains, locus YKL085W, strain MDH1 (second series), hits give low values",0.936
same,normalized growth,"S. cerevisiae deletion strains, locus YKL085W, strain MDH1, hits give low values",0.936
same,normalized growth,"S. cerevisiae deletion strains, locus YKL160W, strain elf1, hits give low values",0.401 (active)
same,normalized growth,"S. cerevisiae deletion strains, locus YKL190W, strain CNB1, hits give low values",0.0937 (active)
same,normalized growth,"S. cerevisiae deletion strains, locus YKR001C, strain vps1, hits give low values",0.158 (active)
same,normalized growth,"S. cerevisiae deletion strains, locus YKR026C, strain gcn3, hits give low values",0.945
same,normalized growth,"S. cerevisiae deletion strains, locus YKR091W, strain srl3, hits give low values",0.95
same,normalized growth,"S. cerevisiae deletion strains, locus YLL001W, strain dnm1, hits give low values",0.794 (active)
same,normalized growth,"S. cerevisiae deletion strains, locus YLL026W, hits give low values",0.679 (active)
same,normalized growth,"S. cerevisiae deletion strains, locus YLL041C, strain sdh2, hits give low values",0.811 (active)
same,normalized growth,"S. cerevisiae deletion strains, locus YLR027C, strain aat2, hits give low values",0.448 (active)
same,normalized growth,"S. cerevisiae deletion strains, locus YLR039C, strain RIC1, hits give low values",0.361 (active)
same,normalized growth,"S. cerevisiae deletion strains, locus YLR058C, strain SHM2, hits give low values",0.98
same,normalized growth,"S. cerevisiae deletion strains, locus YLR102C, strain apc9, hits give low values",0.515 (active)
same,normalized growth,"S. cerevisiae deletion strains, locus YLR113W, strain HOG1, hits give low values",0.719 (active)
same,normalized growth,"S. cerevisiae deletion strains, locus YLR221C, strain rsa3, hits give low values",0.363 (active)
same,normalized growth,"S. cerevisiae deletion strains, locus YLR258W, strain gsy2, hits give low values",0.561 (active)
same,normalized growth,"S. cerevisiae deletion strains, locus YLR262C, strain YPT6 (second series), hits give low values",0.17 (active)
same,normalized growth,"S. cerevisiae deletion strains, locus YLR262C, strain YPT6, hits give low values",0.195 (active)
same,normalized growth,"S. cerevisiae deletion strains, locus YLR268W, strain sec22, hits give low values",0.193 (active)
same,normalized growth,"S. cerevisiae deletion strains, locus YLR320W, strain mms22, hits give low values",0.219 (active)
same,normalized growth,"S. cerevisiae deletion strains, locus YLR342W, strain FKS1 (second series), hits give low values",0.331 (active)
same,normalized growth,"S. cerevisiae deletion strains, locus YLR342W, strain FKS1, hits give low values",0.72 (active)
same,normalized growth,"S. cerevisiae deletion strains, locus YLR357W, strain rsc2, hits give low values",0.901
same,normalized growth,"S. cerevisiae deletion strains, locus YLR370C, strain arc18, hits give low values",0.811 (active)
same,normalized growth,"S. cerevisiae deletion strains, locus YLR371W, strain rom2, hits give low values",0.285 (active)
same,normalized growth,"S. cerevisiae deletion strains, locus YLR384C, strain iki3, hits give low values",0.982
same,normalized growth,"S. cerevisiae deletion strains, locus YLR418C, strain cdc73, hits give low values",0.141 (active)
same,normalized growth,"S. cerevisiae deletion strains, locus YML016C, strain PPZ1, hits give low values",0.292 (active)
same,normalized growth,"S. cerevisiae deletion strains, locus YML032C, strain rad52, hits give low values",0.961
same,normalized growth,"S. cerevisiae deletion strains, locus YML120C, strain ndi1, hits give low values",0.924
same,normalized growth,"S. cerevisiae deletion strains, locus YML124C, strain tub3, hits give low values",0.981
same,normalized growth,"S. cerevisiae deletion strains, locus YMR058W, strain fet3, hits give low values",0.612 (active)
same,normalized growth,"S. cerevisiae deletion strains, locus YMR078C, strain ctf18, hits give low values",0.381 (active)
same,normalized growth,"S. cerevisiae deletion strains, locus YMR125W, strain sto1, hits give low values",0.284 (active)
same,normalized growth,"S. cerevisiae deletion strains, locus YMR129W, hits give low values",0.659 (active)
same,normalized growth,"S. cerevisiae deletion strains, locus YMR205C, strain PFK2, hits give low values",0.689 (active)
same,normalized growth,"S. cerevisiae deletion strains, locus YMR223W, strain ubp8, hits give low values",0.493 (active)
same,normalized growth,"S. cerevisiae deletion strains, locus YMR231W, strain pep5, hits give low values",0.529 (active)
same,normalized growth,"S. cerevisiae deletion strains, locus YMR307W, strain GAS1, hits give low values",0.224 (active)
same,normalized growth,"S. cerevisiae deletion strains, locus YNL067W, strain RPL9B, hits give low values",0.67 (active)
same,normalized growth,"S. cerevisiae deletion strains, locus YNL071W, strain lat1, hits give low values",0.0795 (active)
same,normalized growth,"S. cerevisiae deletion strains, locus YNL183C, strain NPR1, hits give low values",0.799 (active)
same,normalized growth,"S. cerevisiae deletion strains, locus YNL209W, strain ssb2, hits give low values",0.748 (active)
same,normalized growth,"S. cerevisiae deletion strains, locus YNL233W, strain BNI4, hits give low values",0.121 (active)
same,normalized growth,"S. cerevisiae deletion strains, locus YNL248C, strain rpa49, hits give low values",0.403 (active)
same,normalized growth,"S. cerevisiae deletion strains, locus YNL250W, strain rad50, hits give low values",0.916
same,normalized growth,"S. cerevisiae deletion strains, locus YNL271C, strain bni1, hits give low values",0.88 (active)
same,normalized growth,"S. cerevisiae deletion strains, locus YNL298W, strain CLA4, hits give low values",0.925
same,normalized growth,"S. cerevisiae deletion strains, locus YNL307C, strain MCK1, hits give low values",0.0762 (active)
same,normalized growth,"S. cerevisiae deletion strains, locus YNL322C, strain KRE1 (second series), hits give low values",0.911
same,normalized growth,"S. cerevisiae deletion strains, locus YNL322C, strain KRE1, hits give low values",0.835 (active)
same,normalized growth,"S. cerevisiae deletion strains, locus YNR049C, strain mso1, hits give low values",0.986
same,normalized growth,"S. cerevisiae deletion strains, locus YNR052C, strain pop2, hits give low values",0.983
same,normalized growth,"S. cerevisiae deletion strains, locus YOL012C, strain htz1",0.17 (active)
same,normalized growth,"S. cerevisiae deletion strains, locus YOL147C, strain pex11, hits give low values",0.959
same,normalized growth,"S. cerevisiae deletion strains, locus YOR001W, strain rrp6, hits give low values",0.976
same,normalized growth,"S. cerevisiae deletion strains, locus YOR061W, strain CKA2, hits give low values",0.829 (active)
same,normalized growth,"S. cerevisiae deletion strains, locus YOR069W, strain VPS5, hits give low values",0.314 (active)
same,normalized growth,"S. cerevisiae deletion strains, locus YOR070C, strain gyp1, hits give low values",0.487 (active)
same,normalized growth,"S. cerevisiae deletion strains, locus YOR080W, strain dia2, hits give low values",1.01
same,normalized growth,"S. cerevisiae deletion strains, locus YOR083W, strain WHI5, hits give low values",0.554 (active)
same,normalized growth,"S. cerevisiae deletion strains, locus YOR106W, strain vam3, hits give low values",0.297 (active)
same,normalized growth,"S. cerevisiae deletion strains, locus YOR136W, strain idh2, hits give low values",0.675 (active)
same,normalized growth,"S. cerevisiae deletion strains, locus YOR144C, strain elg1, hits give low values",0.962
same,normalized growth,"S. cerevisiae deletion strains, locus YOR184W, strain ser1, hits give low values",0.15 (active)
same,normalized growth,"S. cerevisiae deletion strains, locus YOR231W, strain MKK1, hits give low values",0.93
same,normalized growth,"S. cerevisiae deletion strains, locus YOR265W, strain rbl2, hits give low values",0.686 (active)
same,normalized growth,"S. cerevisiae deletion strains, locus YOR270C, strain vph1, hits give low values",0.616 (active)
same,normalized growth,"S. cerevisiae deletion strains, locus YOR290C, strain snf2, hits give low values",0.911
same,normalized growth,"S. cerevisiae deletion strains, locus YOR316C, strain cot1, hits give low values",0.833 (active)
same,normalized growth,"S. cerevisiae deletion strains, locus YPL051W, strain arl3, hits give low values",0.384 (active)
same,normalized growth,"S. cerevisiae deletion strains, locus YPL078C, strain atp4, hits give low values",0.954
same,normalized growth,"S. cerevisiae deletion strains, locus YPL106C, strain sse1, hits give low values",0.984
same,normalized growth,"S. cerevisiae deletion strains, locus YPL240C, strain hsp82, hits give low values",0.625 (active)
same,normalized growth,"S. cerevisiae deletion strains, locus YPL241C, strain CIN2, hits give low values",0.523 (active)
same,normalized growth,"S. cerevisiae deletion strains, locus YPL256C, strain CLN2, hits give low values",0.895
same,normalized growth,"S. cerevisiae deletion strains, locus YPR119W, strain clb2, hits give low values",0.615 (active)
same,normalized growth,"S. cerevisiae deletion strains, locus YPR141C, strain kar3, hits give low values",0.983
same,normalized growth,"S. cerevisiae deletion strains, locus YPR163C, strain tif3, hits give low values",0.151 (active)
same,normalized growth,"S. cerevisiae deletion strains, locus YPR167C, strain met16, hits give low values",0.456 (active)
same,normalized growth,"S. cerevisiae deletion strains, strain wtn01, hits give low values",0.196 (active)
same,normalized growth,"S. cerevisiae strains, strain wild type, hits give low values",0.114 (active)

# Source: PubChem BioAssay AID1159580 (chemical genetic matrix, 2015)
